Results published in PubChem BioAssay (NCATS).
Results filed as inconclusive are left out. Activity calls are given as the source filed them. Calls come from the whole dose curve; as a rule, active = well fitted cell-killing curve with a large enough effect; inconclusive = small, poorly fitted or top-dose-only effect; inactive = flat fitted curve, though single readings scatter.

test: Cell Viability - H-4-II-E (AID 543); settings: H-4-II-E rat hepatoma viability; series mostly up to 92.2 µM; activity change, negative = cytotoxic: at the top concentration; note: nearly all actives have a fitted effect of over 35% in size
Excerpt: NIH Chemical Genomics Center [NCGC]
NIH Molecular Libraries Screening Centers Network [MLSCN]
National Institutes of Environmental Health Sciences [NIEHS]
National Toxicology Program [NTP]
We have developed a 1536-well cell-based assay for quantitative high throughput screening (qHTS) against a number of cell lines to determine in vitro cytotoxicity of small molecules. This particular assay uses the H-4-II-E cell line which is derived from rat hepatoma.
NCGC Assay Protocol Summary:
The CellTiter-Glo luminescent cell viability assay (Promega) is a homogeneous method to measure the number of viable cells in culture. The end point readout of this assay is based on quantitation of intracellular ATP, an indicator of metabolic activity, using the luciferase reaction. Luciferase catalyzes the oxidation of beetle Luciferin to oxyluciferin and light in the presence of ATP. The luminescent signal is proportional to amount of ATP present.
Using the CellTiter-Glo luminescent cell viability assay, the amount of cellular ATP was measured in the H-4-II-E cell line with complete culture medium following compound treatment for 40 hours. The assay was performed in opaque white Kalypsys 1536-well plates. In the screen, tamoxifen and doxorubicin were used as positive controls. Library compounds were measured for their ability to cause acute toxicity in the cell line, as reflected by a decrease in intracellular ATP levels, in a concentration-dependent manner. […] AC50 values were determined from concentration-response data modeled with the standard Hill equation.
qHTS protocol fo CellTiter Glo H-4-II-E cellular assay
[Step] [Parameter] [Value] [Description]
1. Reagent; 5 uL; 1500 H-4-II-E cells/well
2. Time; 5 hr; 37 °C incubation
4. Controls; 23 nL; Tamoxifen 0.34 uM to 100 uM & Doxorubicin 0.02 nM to 100 uM
5. Time; 40 hr; 37 °C incubation
6. Reagent; 5 uL; CellTiter Glo reagent
7. Time; 20 min; Room Temperature
8. Detection; Luminescence; Viewlux plate reader
Keywords: cell viability, cytotoxicity, H-4-II-E cell line, luminescence, NTPHTS, NTPHTS_NCGC, NIEHS, EPA, DSSTox, MLSMR, MLSCN, NIH Roadmap, qHTS, NCGC
% is set by controls: 0 for no effect and ±100 for the full control effect.

SMILES | activity change, negative = cytotoxic
Cc1cccc2sc(N)nc12 | -4.44% (inactive)
Nc1c(Cl)cc(Cl)cc1Cl | -3.61% (inactive)
O=C(O)/C=C/C(=O)O | -3.04% (inactive)
CCCCCNCCCCC | 9.07% (inactive)
Cc1cccc([N+](=O)[O-])c1C(=O)O | -5.58% (inactive)
Cc1ccc(C)cc1 | -6.57% (inactive)
Cc1cc(C)cc(N)c1 | -2.02% (inactive)
O=CNc1ccccc1 | -8.09% (inactive)
CC(C)C=O | -1% (inactive)
COCCOC(=O)c1ccccc1C(=O)OCCOC | -18.5% (inactive)
O=C(O)c1ccc(Cl)c(Cl)c1 | -7.87% (inactive)
CN(C)c1cccc(O)c1 | -1.83% (inactive)
COC(=O)c1ccccc1 | -1.11% (inactive)
CC(=O)Nc1ccccc1C | 0.577% (inactive)
Cc1cc([N+](=O)[O-])ccc1N | -9.34% (inactive)
O=Cc1ccc(Cl)cc1 | 2.45% (inactive)
CC(=O)c1ccccc1[N+](=O)[O-] | -9.43% (inactive)
CCCCCCCCCCCCC1CO1 (stereo not given) | -0.404% (inactive)
Nc1nc(-c2ccccc2)cs1 | -16.7% (inactive)
CC#N | 1.07% (inactive)

SMILES | activity change, negative = cytotoxic
O=Cc1ccccc1Cl | -0.754% (inactive)
CCCCCCC(=O)O | -10.6% (inactive)
Cc1ccc([N+](=O)[O-])c(N)c1 | -0.213% (inactive)
CCOC(=O)OCC | -1.43% (inactive)
Nc1cccc(N)c1 | -14% (inactive)
Cc1ccc(C)o1 | -6.71% (inactive)
Cc1c(N)cccc1[N+](=O)[O-] | -9.02% (inactive)
O=[N+]([O-])c1cccc(Cl)c1 | -1.59% (inactive)
O=C(O)c1ccccc1Cl | -9.62% (inactive)
CCCCCCC=O | -4.54% (inactive)
O=Cc1cccc(Br)c1 | -6.77% (inactive)
Cc1ccc(S(=O)(=O)NC2CCCCC2)cc1 | -17.6% (inactive)
CCOCCO | 3.85% (inactive)
O=Cc1ccc(C(=O)O)cc1 | 1.89% (inactive)
C=C(C)C(=O)OCC(C)C | -3.14% (inactive)
Cc1ccccc1C#N | -12.8% (inactive)
CCCC=O | -4.09% (inactive)
CC(=O)c1nccs1 | -0.876% (inactive)
C[C@@H]1O[C@@H](O[C@@H]2[C@@H](O)[C@H](OCCc3ccc(O)c(O)c3)O[C@H](CO[C@@H]3O[C@H](CO)[C@@H](O)[C@H](O)[C@H]3O)[C@H]2OC(=O)/C=C/c2ccc(O)c(O)c2)[C@H](O)[C@H](O)[C@H]1O | -12.9% (inactive)
OC/C(Br)=C(\Br)CO | -5.32% (inactive)
